Experimental findings from the supplement of paper PMC3342239 are described below.

Structures can show the parent of a compound that is named as a salt.

The first experiment has as its system Saccharomyces cerevisiae. Nature of the experiment: fraction of cells in G1 phase (DNA content, flow cytometry); higher = more cells with unreplicated DNA (G1 delay). To be noted: temperature: 30 C; YPD; BY4741 PDR5+ SNQ2+; drug added to: actively dividing cells; 4.33 h. Summed up: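 S. cerevisiae in YPD at 30°C was treated with library drugs, with DMSO-only wells as reference. Sensitized JTY2953 cultures diluted 1∶200 from overnight received a final 20 µg/ml and were fixed after 6–7 h; other runs dosed dividing JTY2953 (fixed 6 h later) or BY4741 (4.33 h later). Ethanol-fixed cells were stained with SYTOX Green and 10,000 events read by flow cytometry. G1 fraction is the Dean-Jett-Fox G1 peak area over G1 plus G2/M areas.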
On the technique in general: A flow cytometer gives signals particle by particle.
For `CN(C)CCCN1c2ccccc2Sc2ccc(Cl)cc21` [Chlorpromazine HCl] (62.7212 µM), the “fraction of cells in G1 phase” value was determined as 0.373.
As for `COc1c(N2C[C@@H]3CCCN[C@@H]3C2)c(F)cc2c(=O)c(C(=O)O)cn(C3CC3)c12` [Moxifloxacin HCl] (45.6725 µM), the “fraction of cells in G1 phase” value was 0.402.
Still for that read-out and setting: under `CC[C@@]1(O)C[C@H](O[C@H]2C[C@H](N(C)C)[C@H](O[C@H]3C[C@H](O)[C@H](O[C@H]4CCC(=O)[C@H](C)O4)[C@H](C)O3)[C@H](C)O2)c2c(cc3c(c2O)C(=O)c2c(O)cccc2C3=O)[C@H]1C(=O)OC` [Aclarubicin] (24.6339 µM) stands 0.431.

Still in this experiment, the particulars now being: temperature: 30 C; YPD; JTY2953 pdr5 snq2 (sensitized); drug added to: actively dividing cells; 6 h.
Turning to `CN1CCC[C@@H]1CCO[C@](C)(c1ccccc1)c1ccc(Cl)cc1` [Clemastine fumarate] (58.1564 µM), the “fraction of cells in G1 phase” value came out at 0.585.
Take `CCN(CC)C(=S)SSC(=S)N(CC)CC` [Disulfiram] (67.4445 µM): the “fraction of cells in G1 phase” value was found to be 0.466.
In the case of `COC(=O)C1=C(C)NC(C)=C(C(=O)OCC(C)C)C1c1ccccc1[N+](=O)[O-]` (stereo not given) [Nisoldipine] (51.4901 µM), the “fraction of cells in G1 phase” value worked out at 0.587.
`Clc1ccc(CCC(Cn2ccnc2)Sc2c(Cl)cccc2Cl)cc1` (stereo not given) [Butoconazole nitrate] (42.123 µM): the “fraction of cells in G1 phase” value worked out at 0.478.

The same experiment, now with this note: temperature: 30 C; YPD; JTY2953 pdr5 snq2 (sensitized); drug added to: cultures diluted from stationary phase; 6-7 h.
On to `CN(C)CCCN1c2ccccc2Sc2ccc(Cl)cc21` [Chlorpromazine HCl] (62.7212 µM), for which the “fraction of cells in G1 phase” value stood at 0.278.
Same read-out and setting: under `C[C@H](N[C@@H](CCc1ccccc1)C(=O)O)C(=O)N1CCC[C@H]1C(=O)O` [Enalaprilat] (57.4049 µM) stands 0.491.
With `Cn1c(NCCN(CCO)CCCc2ccc([N+](=O)[O-])cc2)cc(=O)n(C)c1=O` [Nifekalant HCl] (49.327 µM), the “fraction of cells in G1 phase” value worked out at 0.479.
For the compound `Cc1cc2c(OCC(CNC(C)(C)C)OC(=O)c3ccccc3)cccc2[nH]1` (stereo not given) [Bopindolol malonate] (52.5636 µM), the “fraction of cells in G1 phase” value is 0.517.
Still for that read-out and setting: under `COc1c(N2C[C@@H]3CCCN[C@@H]3C2)c(F)cc2c(=O)c(C(=O)O)cn(C3CC3)c12` [Moxifloxacin HCl] (45.6725 µM) stands 0.212.
Turning to `CN1CCC[C@@H]1CCO[C@](C)(c1ccccc1)c1ccc(Cl)cc1` [Clemastine fumarate] (58.1564 µM), the “fraction of cells in G1 phase” value was found to be 0.66.
Consider `CN1CCC(=C2c3ccccc3C=Cc3ccccc32)CC1` [Cyproheptadine] (69.5874 µM), for which the “fraction of cells in G1 phase” value was determined as 0.426.
Still for that read-out and setting: under `CC[C@H](C)C(=O)O[C@H]1CCC=C2C=C[C@H](C)[C@H](CC[C@@H]3C[C@@H](O)CC(=O)O3)[C@H]21` [Mevastatin] (51.2132 µM) stands 0.502; under `CCN(CC)C(=S)SSC(=S)N(CC)CC` [Disulfiram] (67.4445 µM), 0.876; under `O=c1[nH]c(=O)n([C@H]2C[C@H](O)[C@@H](CO)O2)cc1I` [Idoxuridine] (56.4808 µM), 0.515.
On the same count and under the same terms, under `C/C=C/c1ccc(OC)cc1` [Anethole, trans-] (134.947 µM) stands 0.525; under `N.N.O=C([O-])C[O-].[Pt+2]` [Nedaplatin] (65.9657 µM), 0.545; under `COC(=O)C1=C(C)NC(C)=C(C(=O)OCC(C)C)C1c1ccccc1[N+](=O)[O-]` (stereo not given) [Nisoldipine] (51.4901 µM), 0.605.
On the same count and under the same terms, under `CN1CCCN=C1/C=C/c1cccs1` [Pyrantel pamoate] (33.6309 µM) stands 0.464; under `COC(=O)N/N=C/c1c[n+]([O-])c2ccccc2[n+]1[O-]` [Carbadox] (76.2699 µM), 0.414; under `CC[C@@]1(O)C(=O)OCc2c1cc1n(c2=O)Cc2cc3c(CN(C)C)c(O)ccc3nc2-1` [Topotecan] (47.4544 µM), 0.481.
Regarding `CNNCc1ccc(C(=O)NC(C)C)cc1` [Procarbazine HCl] (90.3731 µM), the “fraction of cells in G1 phase” value is 0.49.
On to `CC1(C)C[C@@H]1C(=O)N/C(=C\CCCCSC[C@H](N)C(=O)O)C(=O)O` [Cilastatin] (55.7942 µM), for which the “fraction of cells in G1 phase” value is 0.484.
With `COc1cc(C(=O)OCCCN2CCCN(CCCOC(=O)c3cc(OC)c(OC)c(OC)c3)CC2)cc(OC)c1OC` [Dilazep] (33.074 µM), the “fraction of cells in G1 phase” value was 0.47.
As to `Clc1ccc(CCC(Cn2ccnc2)Sc2c(Cl)cccc2Cl)cc1` (stereo not given) [Butoconazole nitrate] (42.123 µM), the “fraction of cells in G1 phase” value was found to be 0.904.
On to `CC(N)C12CC3CC(CC(C3)C1)C2` (stereo not given) [Rimantadine HCl] (111.54 µM), for which the “fraction of cells in G1 phase” value worked out at 0.484.
Take `COc1ccc(CCN(C)CCCC(C#N)(c2ccc(OC)c(OC)c2)C(C)C)cc1OC` (stereo not given) [Verapamil] (40.7249 µM): the “fraction of cells in G1 phase” value stood at 0.507.
On to `CCN1CCC[C@H]1CNC(=O)c1c(OC)ccc(Br)c1OC` [Remoxipride] (53.8681 µM), for which the “fraction of cells in G1 phase” value came out at 0.525.
